Test results: PubChem BioAssay (NCI)
Compounds without any hit were thinned out: in the full panel of roughly 83,000, 20% have a hit.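 Values shown are percent growth following 48 h exposure of cells in 96-well plates to a single concentration of compound; below 10 was considered active.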 Unmarked numbers belong to inactive results. Calls of active or inactive are those of the source.

test system: A498 renal; experiment: NCI-60 one-dose screen, 48 h (100 = growth as untreated, 0 = no growth, -100 = all killed); details: 10 µM unless noted

Row | Structure (SMILES) | growth
1 | CN(C)CCN(C)c1ccc2ncc(C#Cc3cncc(C(=O)Nc4ccc(CN5CCN(C)CC5)c(C(F)(F)F)c4)c3)n2n1 | 112%
2 | NC(N)=Nc1ccc(Oc2cccc(Nc3ccc(Br)c(C(F)(F)F)c3)c2)cn1 | -25.1% (active)
3 | COc1cc(Cn2cc3c(c2)-c2onc(CN4CCOCC4)c2CC3)cc(OC)c1OC | 114%
4 | Cc1cc(-c2ccc(Cl)cc2)n(Cc2nnc(SCC(=O)Nc3ccc(S(N)(=O)=O)cc3)n2-c2ccc([N+](=O)[O-])cc2)n1 | 84.5%
5 | COc1ccc(C(=O)CSc2nc3c(c(Nc4ccc(S(N)(=O)=O)cc4)n2)CCCC3)cc1 | 86.5%
6 | CCn1c(SCC(=O)Nc2cccc(C(=O)/C=C/c3cc(OC)c(OC)c(OC)c3)c2)nc2ccccc2c1=O | 71.3%
7 | Nc1ncc(-c2ccc(NS(=O)(=O)c3ccc(Cl)c(Cl)c3)cc2)[nH]1 | 85.1%
8 | Cc1nn(-c2ccccc2)c2ncnc(N/N=C/c3ccccc3O)c12 | 58.4%
9 | COc1cc(-c2nnc(SCc3ccc(O)c4ncccc34)n2-c2ccccc2)cc(OC)c1OC | 1.54% (active)
10 | Oc1ccc(CSc2nnc(-c3ccc(Cl)cc3)n2-c2ccccc2)c2cccnc12 | 50.2%
11 | CCc1ccc(SC2c3ccc(N(CC)CC)cc3Oc3nc(N)c(C#N)c(N)c32)cc1 (stereo not drawn) | -8.49% (active)
12 | CS(=O)(=O)Nc1cc(-c2ccc3ncc(C#N)c(NCc4ccccc4O)c3c2)cnc1Cl | -41% (active)
13 | NS(=O)(=O)c1ccc(Nc2cc(-c3ccccc3)nc(SCC(=O)c3ccccc3)n2)cc1 | 94.9%
